Screening data from PubChem BioAssay.
Sampled rows, rich in hits. Any-hit rate of the full collection: about 21%.
ELG1 repair inh: ELG1-dependent DNA repair inhibition; HEK293T ELG1-luciferase reporter, luminescence, 16 h; DNA damage induced by 5-fluorouridine; Potency, µM (doses to about 46.1 µM), without a hit: at the top dose activity change, negative = inhibition, actives largely listed as inhibitors; 330,000 compounds, 2.3% hits; note: potency is the fitted concentration of half-maximal effect; nearly all actives have a fitted effect of over 55% in size
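Cells (2,000 per well) received 5-fluorouridine plus test compound or DMSO and were incubated 16 hr at 37 °C, 5% CO2. Luciferase activity was read by luminescence 30 min after ONE-Glo addition; signal suppression marked inhibition of damage-induced ELG1 function.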
RORg inh: blocks mouse ROR gamma transcriptional activity; 310,000 compounds, 5.4% hits; Drosophila S2 Gal4-RORgamma UAS-luciferase reporter, 20 h; P51450; Potency, µM (series often up to 53.6 µM), without a hit: top-dose activity change, negative = inhibition, actives largely listed as inhibitors; AID 2551; note: potency is the fitted concentration of half-maximal effect; nearly all actives have a fitted effect of over 60% in size
Target sequence (P51450 whole entry, looked up, the tested form may be a part): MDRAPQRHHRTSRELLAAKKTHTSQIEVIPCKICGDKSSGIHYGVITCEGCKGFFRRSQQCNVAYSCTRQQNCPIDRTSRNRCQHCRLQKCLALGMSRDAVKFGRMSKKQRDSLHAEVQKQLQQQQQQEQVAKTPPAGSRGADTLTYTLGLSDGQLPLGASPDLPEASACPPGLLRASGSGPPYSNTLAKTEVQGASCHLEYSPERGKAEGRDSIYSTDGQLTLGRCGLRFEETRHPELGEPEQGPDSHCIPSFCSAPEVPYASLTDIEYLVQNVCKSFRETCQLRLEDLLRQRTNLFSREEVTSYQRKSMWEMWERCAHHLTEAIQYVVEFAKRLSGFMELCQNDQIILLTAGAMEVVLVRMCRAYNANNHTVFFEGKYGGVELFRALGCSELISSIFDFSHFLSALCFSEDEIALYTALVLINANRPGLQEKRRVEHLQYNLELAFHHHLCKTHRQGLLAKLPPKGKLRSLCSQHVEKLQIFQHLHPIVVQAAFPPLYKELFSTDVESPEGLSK
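Luminescence from a UAS-regulated Photinus luciferase reporter in stably transfected Drosophila Schneider cells is measured; decreased signal marks ROR gamma inhibition. Fusion expression is induced by 700 uM copper sulfate for 20 hr.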
IL-1B inflam inh: blocks inflammasome-driven IL-1 beta release; THP-1 LPS/ATP IL-1B secretion, AlphaLISA, 16 h; stronger effect = lower value; activity change, % at 57.5 µM; 360,000 compounds, 4.7% hits; AID 743279; in the data active = activity change below about -50%; inconclusive = mostly about -30% to -49%
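Secreted IL-1B measured by AlphaLISA bead assay after 16 h compound exposure of THP-1 cells; compounds (final up to 57.5 uM) added 1 h before LPS (250 ng/mL) and ATP (1.25 mM) stimulation; lower signal means less secretion.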
VP16 counter: counter-screen for ROR gamma inhibitors: Gal4-VP16 reporter | Drosophila S2 Gal4-VP16 UAS-luciferase, luminescence, 20 h | Potency, µM (titrated, usually from 53.6 µM), without a hit: at the highest dose activity, negative = inhibition, usual class: inhibitors | 310,000 compounds, 3.5% hits | AID 2546;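 note: Gal4-VP16 expression switched on by copper sulfate through the metallothionein promoter; potency is the fitted concentration of half-maximal effect; nearly all actives have a fitted effect of over 50% in size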
TDP1 cell noCPT: qHTS for Inhibitors of human tyrosyl-DNA phosphodiesterase 1 (TDP1): qHTS in cells in absence of CPT; DT40 Tdp1-/- hTDP1 cells, no CPT, ATP luminescence, 48 h; Potency, µM (series often up to 46.2 µM), without a hit: at the top dose activity change, negative = growth inhibition, hits mostly inhibitors; 420,000 compounds, 15% hits; AID 686978, 2013; note: potency is the fitted concentration of half-maximal effect; nearly all actives have a fitted effect of over 55% in size
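Stably hTDP1-transfected Tdp1-null chicken DT40 cells were treated with library compounds minus camptothecin and grown for at least 48 hr at 37 °C, after which cellular ATP was quantified by luminescence.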
DT40 TDP1 CPT: growth inhibition of DT40 Tdp1-/-;hTDP1 cells with camptothecin (screen for TDP1 inhibitors) | chicken DT40 Tdp1-/-;hTDP1 cells + 20 nM CPT, ATP luminescence, 48 h | Potency, µM (highest dose often 46.2 µM), for the others: at the top dose activity change, negative = growth inhibition, hits mostly inhibitors | 420,000 compounds, 12% hits; note: potency is the fitted concentration of half-maximal effect; nearly all actives have a fitted effect of over 55% in size
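Chicken DT40 Tdp1-/- cells stably complemented with human TDP1 were seeded at 400 cells/well in medium containing 20 nM camptothecin, exposed to pin-transferred compounds, and grown at 37 °C for at least 48 hr. Viability was read as ATP luminescence.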
* hit, by the source's call; ? = inconclusive; . = no result given; [ ] = another dose, or the depositor's remark. Unless noted, calls come from the whole dose curve; as a rule, active = well fitted curve in the direction sought with a large enough effect; inconclusive = small, poorly fitted or top-dose-only effect, or another doubt; inactive = no such curve, though single readings can be large; an effect the other way counts as inactive or inconclusive. % is set by controls: 0 for no effect and ±100 for the full control effect.

SMILES	ELG1 repair inh	RORg inh	IL-1B inflam inh	VP16 counter	TDP1 cell noCPT	DT40 TDP1 CPT
CC(C)CO/N=C1/C[C@@H](O)[C@@H](O)[C@@H]2[C@@H]3C(=O)N([C@@H](C)c4ccccc4)C(=O)[C@H]3CC[C@@H]12	.	20%[10 µM]	.	-3%[10 µM]	.	.
CCOC(=O)C1CCCN(C(=O)c2cc(S(=O)(=O)N3CCCCC3)ccc2Cl)C1 (stereo not drawn)	-1%	.	-14	.	21µM*	21µM*
CCOC(=O)c1c(C)[nH]c(C)c1S(=O)(=O)N1CCN(c2ccc([N+](=O)[O-])cc2)CC1	?	26%	-4	2%	13µM*	?
CN1CCN(c2ncc3nc(-c4ccccc4)c(=O)n(CCc4ccccc4)c3n2)CC1	.	-44%	.	0%	-13%	?
Cc1ccc(-c2nc3cc(Cl)ccc3o2)cc1NC(=O)COc1ccccc1C	.	.	.	.	11µM*	8.9µM*
CC1CCCCN1CCCNC(=O)c1[nH]c2ccccc2c1Sc1ccc(Cl)cc1 (stereo not drawn)	.	.	.	.	13µM*	10µM*
C[C@@H](NC(=O)[C@@H]1CCCN1C(=O)[C@@H]1CCCN1)c1ccccc1	.	.	25	.	-19%	-16%
Cc1ccc(C(=O)NCCc2nnc3ccc(SCC(=O)Nc4ccccc4F)nn23)cc1	11%	20%	-11	-3%	-20%	-19%
O=C1c2ccccc2C(=O)c2c([N+](=O)[O-])ccc(O)c21	-3%	-28%	-28	6%	21µM*	-16%
